# In PubChem BioAssay (EPA / NIEHS):
# Activity calls are given as the source filed them. The calls were made as follows: active = hit-call score of the fitted dose curve at least 0.9, where 1 is the maximum; inactive = score below 0.9.
# Read-out: not listed separately
# Assay: BSK_3C_SRB: Viability Assessment in the BioMAP Diversity Plus: 3C Assay (AID 2283023);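 also: cells read 24 h after compound dosing; fitted both ways against DMSO so a hit may be signal rise or drop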
# Conditions: primary human endothelial cells (HUVEC)
# Summary of the method: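 Overt cytotoxicity is gauged in parallel confluent HUVEC cultures by SRB total-protein staining at the time of biomarker measurement, 24 h after dosing. Gain or loss of signal is fitted versus DMSO.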
Compound,outcome,AC50
O=C1O[C@H]([C@H](O)CO)C(O)=C1O,inactive,
O=C(O)CC(O)(CC(=O)O)C(=O)O,inactive,
CCCCCCCCCCCCCCOS(=O)(=O)O,inactive,
CN(C)CCCN(C)CCCN(C)C,inactive,
Cn1cnc2c1c(=O)[nH]c(=O)n2C,inactive,
N[C@@H](Cc1c[nH]c2ccccc12)C(=O)O,inactive,
CO[C@@H]1COCC[C@@H]1N[C@@H]1CC[C@@](C(=O)N2CCc3ncc(C(F)(F)F)cc3C2)(C(C)C)C1,inactive,
CC(C)c1cccc(C(C)C)c1,inactive,
CC(=O)O,inactive,
NC(=Nc1ccccc1)Nc1ccccc1,inactive,
CC(=O)S[C@H](C(=O)N[C@H]1Cc2ccccc2[C@H]2CCC[C@@H](C(=O)O)N2C1=O)C(C)C,inactive,
OCC(CO)n1cnc(-c2ccc(F)cc2)c1-c1ccnc(Oc2ccccc2)n1,inactive,
CCCCc1nc2cccnc2n1Cc1ccc(-c2ccccc2-c2nnn[nH]2)cc1,inactive,
O=C1NC(=O)C(c2ccccc2)(c2ccccc2)N1,inactive,
Nc1nc(=S)c2[nH]cnc2[nH]1,inactive,
COC(=O)[C@H]1[C@H]2C[C@@H]3c4[nH]c5cc(OC)ccc5c4CCN3C[C@H]2C[C@@H](OC(=O)c2cc(OC)c(OC)c(OC)c2)[C@@H]1OC,,24.9 µM (active)
CCCC[C@H]1CN(CC2CCOCC2)C(=O)OC12CCN(C1(C)CCN(C(=O)c3c(C)ncnc3C)CC1)CC2,inactive,
O=C(O)c1cccnc1,inactive,
O=C(Oc1ccccc1)c1cccc(C(=O)Oc2ccccc2)c1,inactive,
O=C1c2c(O)cccc2Cc2cccc(O)c21,,20 µM (active)
COc1ccc(C(=O)Nc2nc3ccccc3c(NCc3ccccc3)c2C#N)cc1,,8.6 µM (active)
O=[Si]=O,inactive,
COC(=O)CCC(=O)OC,inactive,
O=Cc1ccccc1C=O,inactive,
c1ccc2occc2c1,inactive,
CC(C)NCC(O)c1ccc(O)c(O)c1 (configuration not stated),inactive,
C/C=C/C=C/C(=O)O,inactive,
CC1=C(C)S(=O)(=O)CCS1(=O)=O,inactive,
CCCCC(CC)COC(=O)CCCCCCCC(=O)OCC(CC)CCCC (configuration not stated),inactive,
O=C1OC(c2ccc(O)cc2)(c2ccc(O)cc2)c2ccccc21,,28.6 µM (active)

# Read-out: Matrix Metallopeptidase 1 (MMP1), MMP1 (gene 4312)
# Assay: BSK_BE3C_MMP1: BioMAP Diversity Plus: BE3C Assay for Matrix Metallopeptidase 1 (MMP1) Biomarker Activity (AID 2283024)
# Conditions: primary human bronchial epithelial cells; actives raise or lower the signal
# Summary of the method: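 Human primary bronchial epithelial cells (BE3C system) dosed for 24 h; MMP-1 quantified by ELISA. Bidirectional fit against DMSO; cytotoxicity tracked in parallel cultures by SRB total-protein staining.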
Compound,outcome,AC50
O=C1O[C@H]([C@H](O)CO)C(O)=C1O,inactive,
O=C(O)CC(O)(CC(=O)O)C(=O)O,inactive,
CCCCCCCCCCCCCCOS(=O)(=O)O,,31.8 µM (active)
N[C@@H](Cc1c[nH]c2ccccc12)C(=O)O,inactive,
CC(C)c1cccc(C(C)C)c1,inactive,
CC(=O)O,inactive,
NC(=Nc1ccccc1)Nc1ccccc1,inactive,
CC(=O)S[C@H](C(=O)N[C@H]1Cc2ccccc2[C@H]2CCC[C@@H](C(=O)O)N2C1=O)C(C)C,inactive,
COC(=O)[C@H]1[C@H]2C[C@@H]3c4[nH]c5cc(OC)ccc5c4CCN3C[C@H]2C[C@@H](OC(=O)c2cc(OC)c(OC)c(OC)c2)[C@@H]1OC,inactive,
CCCC[C@H]1CN(CC2CCOCC2)C(=O)OC12CCN(C1(C)CCN(C(=O)c3c(C)ncnc3C)CC1)CC2,inactive,
O=C1c2c(O)cccc2Cc2cccc(O)c21,,4.63 µM (active)
c1ccc2occc2c1,inactive,
CCCCC(CC)COC(=O)CCCCCCCC(=O)OCC(CC)CCCC (configuration not stated),inactive,

# Read-out: not listed separately
# Assay: BSK_3C_Vis: BioMAP Diversity Plus: 3C Assay for Morphology Visualization (AID 2283025);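 also: fitted both ways so gain or loss versus DMSO counts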;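 as to AC50: light microscopy image of cell morphology used as background control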
# Conditions: primary human endothelial cells (HUVEC)
# Summary of the method: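 Human umbilical vein endothelial cell morphology was inspected by light microscopy 24 h after chemical dosing; scored bidirectionally relative to DMSO.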
Compound,outcome,AC50
O=C1O[C@H]([C@H](O)CO)C(O)=C1O,inactive,
O=C(O)CC(O)(CC(=O)O)C(=O)O,inactive,
CCCCCCCCCCCCCCOS(=O)(=O)O,inactive,
CN(C)CCCN(C)CCCN(C)C,inactive,
Cn1cnc2c1c(=O)[nH]c(=O)n2C,inactive,
N[C@@H](Cc1c[nH]c2ccccc12)C(=O)O,inactive,
CO[C@@H]1COCC[C@@H]1N[C@@H]1CC[C@@](C(=O)N2CCc3ncc(C(F)(F)F)cc3C2)(C(C)C)C1,inactive,
CC(C)c1cccc(C(C)C)c1,inactive,
CC(=O)O,inactive,
NC(=Nc1ccccc1)Nc1ccccc1,inactive,
CC(=O)S[C@H](C(=O)N[C@H]1Cc2ccccc2[C@H]2CCC[C@@H](C(=O)O)N2C1=O)C(C)C,inactive,
OCC(CO)n1cnc(-c2ccc(F)cc2)c1-c1ccnc(Oc2ccccc2)n1,inactive,
CCCCc1nc2cccnc2n1Cc1ccc(-c2ccccc2-c2nnn[nH]2)cc1,inactive,
O=C1NC(=O)C(c2ccccc2)(c2ccccc2)N1,inactive,
Nc1nc(=S)c2[nH]cnc2[nH]1,inactive,
CCCC[C@H]1CN(CC2CCOCC2)C(=O)OC12CCN(C1(C)CCN(C(=O)c3c(C)ncnc3C)CC1)CC2,inactive,
O=C(O)c1cccnc1,inactive,
O=C(Oc1ccccc1)c1cccc(C(=O)Oc2ccccc2)c1,inactive,
O=C1c2c(O)cccc2Cc2cccc(O)c21,,39 µM (active)
COc1ccc(C(=O)Nc2nc3ccccc3c(NCc3ccccc3)c2C#N)cc1,,39 µM (active)
O=[Si]=O,inactive,
COC(=O)CCC(=O)OC,inactive,
O=Cc1ccccc1C=O,inactive,
c1ccc2occc2c1,inactive,
CC(C)NCC(O)c1ccc(O)c(O)c1 (configuration not stated),inactive,
C/C=C/C=C/C(=O)O,inactive,
CC1=C(C)S(=O)(=O)CCS1(=O)=O,,39 µM (active)
CCCCC(CC)COC(=O)CCCCCCCC(=O)OCC(CC)CCCC (configuration not stated),inactive,
O=C1OC(c2ccc(O)cc2)(c2ccc(O)cc2)c2ccccc21,,37.5 µM (active)
